Each structure is given as a SMILES string. Active and inactive are the calls of the source. The calls were made as follows: active = hit-call score of the fitted dose curve at least 0.9, where 1 is the maximum; inconclusive = response in the unintended direction; inactive = score below 0.9.

This assay can be described thus: Tanguay_ZF_120hpf_ActivityScore_legacy: (Legacy) Oregon State University Tanguay Lab 120 Hour Post-fertilization zebrafish Assay Score for Activity (AID 2283742).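 As to AC50: static exposure from 6 hpf until 120 hpf at 28 °C.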 How it is done: Tanguay_ZF_120hpf_legacy is a whole embryo, multiplexed endpoint assay using zebrafish larvae exposed for 120 hours post fertilization on a 96-well plate.Tanguay_ZF_120hpf_ActivityScore_legacy is one of one assay component(s) measured or calculated from the Tanguay_ZF_120hpf_legacy assay. It is designed to make measurements of developmental malformations and mortality as detected with brightfield microscopy and combines scoring from 18 other assay components measuring more specific morphologies.Data from the assay component Tanguay_ZF_120hpf_ActivityScore_legacy was analyzed into 1 assay endpoints. This assay endpoint, Tanguay_ZF_120hpf_ActivityScore_legacy, was analyzed in the positive analysis fitting direction relative to DMSO as the negative control and baseline of activity. Using a type of morphology reporter, gain-of-signal activity can be used to understand changes in developmentals as they relate to the whole embryo. To generalize the intended target to other relatable targets, this assay endpoint is annotated to the zebrafish development intended target family, where the subfamily is embryonic morphogenesis and mortality.
Zebrafish husbandry: Tropical 5D wild-type adult zebrafish were housed in at an approximate density of 1000 per 100 gallon tank at the Sinnhuber Aquatic Research Laboratory, Oregon State University, Corvallis, OR. Each tank was kept at standard laboratory conditions of 28C on a 14-h light/10-h dark photoperiod in fish water consisting of reverse osmosis water supplemented with a commercially available salt (Instant Ocean). Spawning funnels were placed into the tanks the night prior, and embryos were collected and staged. To increase bioavailability, the chorion was enzymatically removed using pronase (63.6mg/ml, >/= 3.5U/mg, Sigma-Aldrich: P5147) at 4 hours post fertilization (hpf) using a custom automated dechorionator.Chemical exposures: Six hpf dechorionated embryos were placed 1 embryo per well in a 96-well plate prefilled with 90 ul of EM using automated embryo placement systems (AEPS). Ten microliters of each row of dilution plate 2 was added to 2 exposure plates. The final DMSO concentration used was 0.64% (vol/vol). Thirty-two embryos were also exposed to 5uM trimethyltin chloride (positive control). Plates were sealed to prevent evaporation and foil covered to reduce light exposure and kept in a 28C incubator. Embryos were statically exposed until 120 hpf. At 24 hpf, embryos were assessed for photomotor response using a custom photomotor response analysis tool (PRAT) and for developmental toxicity endpoints (MO24: mortality at 24 hpf, DP: developmental progression, SM: spontaneous movement, and NC: notochord distortion). At 120 hpf, locomotor activity was measured using Viewpoint Zebralab and assessed for 18 endpoints. Zebrafish acquisition and analysis program (ZAAP), a custom program designed to inventory, acquire, and manage zebrafish data, was used to collect developmental endpoints as either present or absent (i.e., binary responses were recorded). If mortality occurred for an embryo (at either 24 or 120 hpf), the non-mortality endpoints were not measured.
Consider `COc1cc(Cl)c(OC)cc1Cl`, for which the result was inactive.
On to `Nc1cnn(-c2ccccc2)c(=O)c1Cl`, for which the compound was classed as inactive.
In the case of `CC1(C)C(C(=O)OC(C#N)c2cccc(Oc3ccccc3)c2)C1(C)C` (stereo not given), the compound was called inactive.
As to `CSC(=O)c1c(C(F)F)nc(C(F)(F)F)c(C(=O)SC)c1CC(C)C`, the compound was called inactive.
On to `COC(=O)c1c(C(F)F)nc(C(F)(F)F)c(C2=NCCS2)c1CC(C)C`, for which the call was inactive.
As to `CN/C(=N\[N+](=O)[O-])NCc1cnc(Cl)s1`, the result was inactive.
On to `CN=C=S`, for which the result was inactive.
On the same count and under the same terms, with `Cn1c(-c2ccccc2)cc(-c2ccccc2)[n+]1C` the entry was “inactive”.
For the compound `CC1(C)CON(Cc2ccccc2Cl)C1=O`, the compound was called inactive.
Regarding `CC(C)Oc1cccc(NC(=O)c2ccccc2C(F)(F)F)c1`, the concentration at half-maximal activity (AC50) (commonly the concentration giving half of the maximal activity seen) was 34.2 µM (active).
Turning to `CCSC(=O)N1CCCCCC1`, the result was inactive.
On to `CC(C)Nc1nc(Cl)nc(NC(C)C)n1`, for which the outcome was inactive.
As for `CCCCOCN(C(=O)CCl)c1c(CC)cccc1CC`, the outcome was inactive.
For `CC1(C)CCC(=Cc2ccc(Cl)cc2)C1(O)Cn1cncn1` (stereo not given), the compound was called inactive.
The same measure, in the same setting: the entry for `CC(C)N1C(=O)N(c2ccccc2)CSC1=NC(C)(C)C` is “inactive”; for `CCOc1cc(C(C)(C)C)ccc1C1COC(c2c(F)cccc2F)=N1` (stereo not given) it is “inactive”.
Regarding `CS(=O)(=O)c1cc(C(F)(F)F)ccc1C(=O)c1cnoc1C1CC1`, the result was inactive.
For the compound `CCN(CC)c1nc(C)cc(OP(=S)(OC)OC)n1`, the call was inactive.
Take `CCOC(=O)C(C)OC(=O)c1cc(Oc2ccc(C(F)(F)F)cc2Cl)ccc1[N+](=O)[O-]` (stereo not given): the result was inactive.
Turning to `COC(=O)NS(=O)(=O)c1ccc(N)cc1`, the result was inactive.
Take `O=C(Nc1ccccc1-c1ccc(Cl)cc1)c1cccnc1Cl`: the result was inactive.
With `CCOP(=O)(OCC)Oc1nc(Cl)c(Cl)cc1Cl`, the AC50 is 1.15 µM (active).
For `O=c1n(Cl)c(=O)n(Cl)c(=O)n1Cl`, the outcome was inactive.
In the case of `N#Cc1c[nH]cc1-c1cccc2c1OC(F)(F)O2`, the AC50 is 26.9 µM (active).
`N#Cc1c(Cl)cccc1Cl`: the compound was called inactive.
In the case of `CCCN(CC)CC1COC2(CCC(C(C)(C)C)CC2)O1` (stereo not given), the compound was called inactive.
Still for that read-out and setting: with `Cc1nc(N(C)C)nc(OC(=O)N(C)C)c1C` the entry was “inactive”; with `CC(C)N1C(=O)c2ccccc2NS1(=O)=O`, “inactive”.
Regarding `Nc1c(Cl)c(Cl)nc(C(=O)O)c1Cl`, the call was inactive.
For `COc1ccc(-c2ccccc2)cc1NNC(=O)OC(C)C`, the compound was classed as inactive.
As for `CS(=O)(=O)c1ccc(C(=O)C2C(=O)CCCC2=O)c([N+](=O)[O-])c1`, the call was inactive.
For the compound `CC(C)=CC1C(C(=O)OCc2coc(Cc3ccccc3)c2)C1(C)C` (stereo not given), the compound was called inactive.
Regarding `O=C(O)c1c(Cl)ccc2cc(Cl)cnc12`, the outcome was inactive.
Turning to `Clc1nc(Cl)nc(Nc2ccccc2Cl)n1`, the outcome was inactive.
Same read-out and setting: the entry for `Nc1c(Cl)c(F)nc(OCC(=O)O)c1Cl` is “inactive”; for `CCCCC(O)(Cn1cncn1)c1ccc(Cl)cc1Cl` (stereo not given) it is “inactive”.
For the compound `CC(C)(C)C(=O)C(Oc1ccc(Cl)cc1)n1cncn1` (stereo not given), the half-maximal activity concentration (AC50) is 33.6 µM (active).
Take `Cc1cnc(C2=NC(C)(C(C)C)C(=O)N2)c(C(=O)O)c1` (stereo not given): the compound was classed as inactive.
Same read-out and setting: the entry for `COCC(=O)N(c1c(C)cccc1C)C(C)C(=O)OC` (stereo not given) is “inactive”; for `COc1cc(OC)nc(NC(=O)NS(=O)(=O)c2ncccc2OCC(F)(F)F)n1` it is “inactive”.

For the origin of these results see PubChem BioAssay (EPA / NIEHS).
